Source: PubChem BioAssay AID686978 (National Center for Advancing Translational Sciences (NCATS), 2013)
Among all 420,000 compounds or so, about 64,000 (15%) were called active. Roughly 27% stayed inconclusive and do not appear here. Only a sample is shown. Unmarked numbers belong to inactive results. Calls come from the whole dose curve; as a rule, active = well fitted inhibition curve with a large enough effect; inconclusive = small, poorly fitted or top-dose-only effect; inactive = flat fitted curve, though single readings scatter.

assay: qHTS for Inhibitors of human tyrosyl-DNA phosphodiesterase 1 (TDP1): qHTS in cells in absence of CPT; conditions: DT40 Tdp1-/- hTDP1 cells, no CPT, ATP luminescence, 48 h; activity change, negative = growth inhibition: at 46.2 µM (top of the series); note: nearly all actives have a fitted effect of over 55% in size
In short: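 Readout: luminescence from CellTiter-Glo after 30 min in the dark at RT. Cells: DT40 Tdp1-/- with stable hTDP1, 400/well. Exposure: compounds alone, ≥48 hr, 37 °C.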
% is set by controls: 0 for no effect and ±100 for the full control effect; potency is the fitted concentration of half-maximal effect.

Row | Compound | activity change, negative = growth inhibition | Potency
1 | Cc1ccc(Cl)cc1N1CCN(C(=O)c2cccn3c(=O)c4cc(Cl)ccc4nc23)CC1 | -1.72% | 
2 | COc1ccc(OC)c(NC(=O)CN2CCN(C(=O)c3ccco3)CC2)c1 | -22.3% | 
3 | CSc1ncc(Cl)c(C(=O)Nc2cc(C)ccc2C)n1 | 15.7% | 
4 | CC(C)OC(=O)c1c(NC(=O)c2ccco2)sc2c1CCCC2 | 2.44% | 
5 | CCOC(=O)Cc1csc(SCc2cc(=O)oc3cc(O)ccc23)n1 |  | 13 µM (active)
6 | Cc1occc1C(=O)Nc1nnc(-c2ccncc2)s1 | 1.48% | 
7 | CCCNC(=O)NCc1ccc(N2CCCC2=O)cc1 | -1.13% | 
8 | Cc1nc2cnc(Nc3ccccc3)nc2n(Cc2ccc(F)cc2)c1=O | -2.88% | 
9 | O=C1NCCn2nc3ccccc3c21 | 0.602% | 
10 | CCCCc1nc(NCCN)c(C#N)c2c1CSC(C)(C)C2 |  | 20.6 µM (active)
11 | CC(=O)c1ccc(S(=O)(=O)NC2CC(=O)N(c3ccc4c(c3)OCCO4)C2)cc1 (configuration not stated) | -14.5% | 
12 | CCCOC1CCCN(Cc2cn(C)nc2-c2ccccc2F)C1 (configuration not stated) | -22.2% | 
13 | C=CCSc1nc(Cc2ccc(Cl)cc2)nc2ccccc12 | -0.879% | 
14 | O=C(c1cc2cc(Br)cc(Br)c2oc1=O)N1CCOCC1 | 3.73% | 
15 | CCc1ccc(OC2(C)CCN(CCOc3ccc(C)cc3)C2)cc1 (configuration not stated) | -28.4% | 
16 | Cc1ccc(-c2nc(Cn3c(=O)cc(-c4ccccc4)c4c(C)nn(C)c43)c(C)o2)cc1 | -4.46% | 
17 | CCc1nnc(NC(=O)c2ccc(S(=O)(=O)NC3CCCCC3)cc2)s1 | -23.5% | 
18 | CSCCC(NC(=O)COc1ccccc1)C(=O)N(C)CC(=O)Nc1ccc(C)cc1 (configuration not stated) | -4.34% | 
19 | COc1ccc(CNc2ncnc3ccccc23)cc1 |  | 0.651 µM (active)
20 | COc1ccc(CC(NC(C)=O)C(=O)NC2CCN(C(=O)c3ccc(OC)c(OC)c3)CC2)cc1OC (configuration not stated) | -4.86% | 
21 | COc1ccc(Cc2cc(-c3ccc(F)cc3)n[nH]c2=O)cc1 |  | 13 µM (active)
22 | COC(=O)[C@@]1(Sc2ccc(C)cc2)CC(=O)N(c2cccc(SC)c2)[C@@H]1c1ccccc1 | -80.6% | 
23 | COc1ccc(NC(=O)C2(C)Cc3c(-c4cccc(NC(C)=O)c4)ccnc3O2)cc1 (configuration not stated) |  | 1.16 µM (active)
24 | CC(=O)Nc1ccc(NC(=O)CC2CCCC2)cc1 | -6.51% | 
25 | CCOC(=O)C1(Cc2cccc(OC)c2)CCN(C(C)COC)CC1 (configuration not stated) | -60.7% | 
26 | COc1ccccc1Oc1nc(-c2cccnc2)nc2ccccc12 |  | 20.6 µM (active)

Row | Compound | activity change, negative = growth inhibition | Potency
27 | CC1(C(=O)NCc2ccccc2)CSCC(=O)N1CCCN1CCOCC1 (configuration not stated) | 21.3% | 
28 | CCCOc1ccc(-c2cccc(NS(=O)(=O)c3ccccc3)c2)nn1 |  | 23.1 µM (active)
29 | COC(=O)c1nc(NC(=O)c2ccccc2)n[nH]1 | -12.7% | 
30 | CC1CC(C)CN(CCCNC(=O)Cn2ncc3c([nH]c4ccccc43)c2=O)C1 (configuration not stated) | -5.59% | 
31 | O=C(NNC(=O)C1CCCC1)c1ccc(F)cc1 | -16.6% | 
32 | CSc1ncccc1C(=O)NCC(c1ccco1)N1CCCCC1 (configuration not stated) | -2.23% | 
33 | CN1CCN(C(=O)c2ccccc2NC(=O)COc2ccccc2Cl)CC1 | -5.01% | 
34 | Cc1noc(C)c1NC(=O)Nc1cccc2c1O[C@H](CN(C)C(=O)Nc1ccccc1)[C@@H](C)CN([C@H](C)CO)C2=O | -6.07% | 
35 | COc1c(O)cccc1-c1nnn(CCC(=O)OCC(=O)c2ccccc2)n1 | -15.8% | 
36 | Cc1cccc(C(=O)NNC(=O)CSc2nnc(C(C)C)n2C)c1 | 0.652% | 
37 | NS(=O)(=O)c1ccc(NC(=O)COC(=O)c2c3c(nc4ccccc24)/C(=C\c2ccc4c(c2)OCO4)CCC3)cc1 |  | 13 µM (active)
38 | Cc1ccc(N2CCN(C3=NC(=O)/C(=C\c4cccs4)S3)CC2)cc1 | -22.3% | 
39 | CC(C)CN(C(=O)CN1CCN(S(=O)(=O)c2ccccc2)CC1)c1c(N)n(CC(C)C)c(=O)[nH]c1=O | 8.28% | 
40 | O=[N+]([O-])c1ccc(C=Nc2ccc(Cl)cc2Cl)s1 |  | 13 µM (active)
41 | COC(=O)c1ccc(OCC(=O)NC(C)(C)C)cc1 | 3.15% | 
42 | COc1ccc2ccccc2c1CNCc1ccccn1 | -28.3% | 
43 | O=C(NCc1ccccn1)C1CCN(S(=O)(=O)c2ccc(Br)cc2)CC1 | 4.5% | 
44 | O=C(Cc1ccccn1)c1ccc(O)cc1O | -10.7% | 
45 | CC(C)CC(NS(=O)(=O)c1ccc2c(c1)oc(=O)n2C)C(=O)NCc1ccccc1Cl (configuration not stated) | -11.8% | 
46 | Cc1cccc(CSc2nc3ccncc3n2Cc2ccc(C(=O)O)cc2)c1 | -2.18% | 
47 | CC(C)(C)NC(=O)C(=O)NN=C1CCCCCCC1 | 3.33% | 
48 | CCCCn1c(N)c(N(CC(C)C)C(=O)C2CSC3(C)CCC(=O)N23)c(=O)[nH]c1=O (configuration not stated) | -12.7% | 
49 | O=C(NCCN1CCCC(O)C1)c1cc(COc2c(F)cccc2F)on1 (configuration not stated) | 26.9% | 
50 | S=C(Nc1ccc2c(c1)OCO2)N1CCCC1 | 5.97% | 
51 | O=C1c2cccc3cccc(c23)C(=O)N1c1cccc(O)c1 | -6.3% | 
52 | Cc1ccc(C(=O)C(=S)N2CCOCC2)cc1 | -1.15% | 

Row | Compound | activity change, negative = growth inhibition | Potency
53 | COC(=O)c1ccc(N2CCOCC2)c(NC(=O)c2ccc(Br)o2)c1 | 2.37% | 
54 | COc1ccc2c(c1)CCc1c(C(=O)Nc3c(C)n(C)n(-c4ccccc4)c3=O)noc1-2 |  | inactive
55 | O=C(N/N=C/c1ccco1)c1ccc(NC(=O)C2CC2)cc1 | -9.36% | 
56 | Cc1c(C#N)c2ncn(CC#N)c(=O)c2n1-c1ccccc1 | -2.44% | 
57 | CC(C)(C)Nc1nc(-c2ccccn2)nc2ccccc12 |  | 4.11 µM (active)
58 | CCOc1ccc(Nc2oc(/C=C/c3ccc(F)cc3)nc2C#N)cc1 | -23.4% | 
59 | CCC1CCCCN1C(=S)Nc1ccc(C(C)=O)cc1 (configuration not stated) | -28% | 
60 | Cc1c(C(=O)NCC2CC2)sc(=O)n1Cc1cccc(F)c1 | -6% | 
61 | CCc1ccc(C(=O)OCC(=O)Nc2cccc(S(=O)(=O)NC3=NCCCCC3)c2)cc1 | -16.1% | 
62 | CCC(C)c1ccccc1N1CC(C(=O)N2CCN(S(=O)(=O)c3ccc(F)cc3)CC2)CC1=O (configuration not stated) | -24.6% | 
63 | CCN1CCN(C(=O)/C=C\C(=O)O)CC1 | -12% | 
64 | COc1cc(CNCc2ccc3c(c2)OCO3)c([N+](=O)[O-])cc1OC | -21.4% | 
65 | Cc1sc2ncnc(N3CCC(C(=O)Nc4ccc(F)cc4Cl)CC3)c2c1C |  | 23.1 µM (active)
66 | COC(=O)c1c(NC(=O)CCCC(=O)O)sc2c1CCCCC2 | 1.24% | 
67 | O=C(O)CCSc1nnc(-c2ccccc2)n1-c1ccccc1 | -12.5% | 
68 | Cc1ccc(Cl)cc1NC(=O)Cc1ccc(-n2c(C)nc3cccnc32)cc1 |  | 23.1 µM (active)
69 | CN(C)CCCN(C(=O)c1ccc(S(=O)(=O)N2CCCCCC2)cc1)c1nc2ccc(Br)cc2s1 |  | 18.4 µM (active)
70 | CCC(C)NC(=O)c1cc(Cl)ccc1OC (configuration not stated) | -12.7% | 
71 | CC1CN(C(=O)CCC(=O)NC2CCN(Cc3ccccc3)CC2)c2ccccc2O1 (configuration not stated) | 4.16% | 
72 | NC(=O)CC[C@@H]1NC(=O)[C@H](CO)NC(=O)c2cc([N+](=O)[O-])cc(I)c2NCC[C@@H](C(N)=O)NC1=O | -1.82% | 
73 | CCN1C(=O)c2ccccc2Sc2ccc(NC(=O)Cc3ccc(OC)cc3)cc21 | -21.6% | 
74 | CCOC(=O)N1CCN(C(=O)COc2ccc(Br)cc2)CC1 | -25.8% | 
75 | CCCCNC(=O)Nc1c(C)cc(SC#N)cc1C |  | 8.2 µM (active)
76 | O=C(Cn1ncn2nc(-c3cccs3)cc2c1=O)NCc1cccc(Br)c1 | -23.6% | 
77 | CC(=O)Nc1cc(C(=O)NCc2ccc(F)cc2)ccc1Sc1ccc(F)cc1 | -96.8% | 
78 | CCCCC(CCC(=O)Nc1ccc(C(=O)OCC)cc1)C(=O)O (configuration not stated) | -4.15% | 

Row | Compound | activity change, negative = growth inhibition | Potency
79 | CC1(c2nnc(Cc3ccccc3)o2)CC(c2ccccc2F)=NO1 (configuration not stated) | -8.07% | 
80 | CCn1ncc(C2=NOC(C(=O)N3CCN(c4ccccc4)CC3)C2)c1C (configuration not stated) | -21.9% | 
81 | O=C(NCc1ccco1)c1cccc(-c2ccc3nncn3c2)c1 | -12.4% | 
82 | COc1ccc(OC)c2sc(N3CCN(C(=O)C4COc5ccccc5O4)CC3)nc12 (configuration not stated) |  | 16.4 µM (active)
83 | COc1ccc(-c2n[nH]c3c2CN(C(=O)c2ccc(F)cc2)CC3)cc1 | -17.6% | 
84 | COc1ccc(C(=O)NCc2nnc(SCCOc3ccccc3)n2C)cc1 |  | 29.1 µM (active)
85 | COc1ccc(-c2cc(-c3nc(-c4cc(OC)c(OC)c(OC)c4)no3)[nH]n2)c(OC)c1 |  | 13 µM (active)
86 | C[C@]12C=CC(=O)C=C1CC[C@@H]1[C@@H]2C(=O)C[C@@]2(C)[C@H]1CC[C@]2(O)C(=O)CO | -10.7% | 
87 | CC1(c2ccc(Cl)cc2)NC(=O)N(CC(=O)c2ccc3c(c2)OCO3)C1=O (configuration not stated) | -5.62% | 
88 | Cc1cc(Cl)c(S(=O)(=O)Nc2ccc3c(c2)OCCO3)cc1OCC(N)=O | -29.7% | 
89 | CCOC(=O)c1c(NC(=O)c2ccc(S(=O)(=O)N(C)CC3CCCO3)cc2)sc2c1CC(C)(C)NC2(C)C (configuration not stated) | -27.4% | 
90 | CN1CCN(S(=O)(=O)c2ccc(NC(=O)c3ccco3)cc2)CC1 | 3.04% | 
91 | COc1ccc(C(=O)NC2=NCCS2)c(OC)c1 | -17.6% | 
92 | Cc1ccc(CNC(=O)CN2CCN(Cc3ccc(Cl)cc3)C2=O)cc1 | -6.2% | 
93 | Cc1ccc(N)cc1-n1c(C)ccc1C | -17.2% | 
94 | COc1ccc(NC(=O)CCCC(=O)c2ccccc2)cc1 | -6.59% | 
95 | Nc1cc(N)nc(SCc2ccc(Cl)cc2)n1 | 2.64% | 
96 | Cc1ccc(NC(=O)CNCc2ccccn2)cc1S(=O)(=O)N(C)C | -3.4% | 
97 | CCCCn1c(N)c(N(CCOC)C(=O)COc2c(C)cccc2C)c(=O)[nH]c1=O |  | inactive
98 | O=C(O)c1[nH]c2ccccc2c1C(c1cccc(O)c1)c1c(C(=O)O)[nH]c2ccccc12 | 14.1% | 
99 | COc1ccccc1NC(=O)c1c(Br)cnn1C | -18.3% | 
100 | COc1cccc(-c2cnc(C(O)c3ccccc3OC)[nH]2)c1 (configuration not stated) | -18.7% | 
101 | O=C1CCCCN1CCCC(=O)N1CCCC(Nc2ccc(F)cc2)C1 (configuration not stated) | -24.8% | 
102 | CC(=O)c1cccc(-c2cnc3c(NC=O)cc(-c4ccc(N(C)C)cc4)cn23)c1 |  | 8.2 µM (active)
